In PubChem BioAssay (Tox21):
Inconclusive results are not listed. Calls of active or inactive are those of the source. The call rests on the fitted dose curve; in most records, active means well fitted activation curve with a large enough effect; inconclusive means small, poorly fitted or top-dose-only effect; inactive means flat fitted curve, though single readings scatter.

Assay: qHTS assay to identify small molecule phospholipidosis (PLD) inducers (AID 1259344)
Details: HepG2 phospholipidosis, LipidTOX Red imaging, 24 h; series mostly up to 38.3 µM; PLD induction: at the top concentration
In short: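 HepG2 cells grown on collagen I take up LipidTOX Red while exposed to compound for 24 h; after fixation they are imaged at 20x and pit metrics are extracted.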
On the % scale 0 is the no-effect control and ±100 the full control effect.

Compound	PLD induction
O=C(O)c1nc(=O)[nH]c(=O)[nH]1	2.2% (inactive)
CC(=O)N=c1sc(S(N)(=O)=O)nn1C	0.0304% [at 15.5 µM] (inactive)
C[N@+]12CCCC[C@@H]1CCC(=C(c1cccs1)c1cccs1)C2	0.387% (inactive)
CC[C@@]1(O)C[C@H](O[C@H]2C[C@H](N(C)C)[C@H](O[C@H]3C[C@H](O)[C@H](O[C@H]4CCC(=O)[C@H](C)O4)[C@H](C)O3)[C@H](C)O2)c2c(cc3c(c2O)C(=O)c2c(O)cccc2C3=O)[C@H]1C(=O)OC	14.8% (inactive)
C/C1=C2N=C(/C=C3N=C(/C(C)=C4\[N-][C@@](C)([C@@H]5N=C1[C@](C)(CCC(=O)NCC(C)OP(=O)(O)O[C@H]1[C@@H](O)[C@@H](n6cnc7cc(C)c(C)cc76)O[C@@H]1CO)[C@H]5CC(N)=O)[C@@](C)(CC(N)=O)[C@@H]4CCC(N)=O)[C@@](C)(CC(N)=O)[C@@H]\3CCC(N)=O)C(C)(C)[C@@H]/2CCC(N)=O.CC(=O)O.[Co] (some centres not stated)	-0.725% (inactive)
CC1(C)S[C@@H]2[C@H](NC(=O)C(C(=O)O)c3ccsc3)C(=O)N2[C@H]1C(=O)O (some centres not stated)	-1.46% (inactive)
CCCCC/C=C\CCC(=O)N[C@H]1[C@H](Oc2c3cc4cc2Oc2ccc(cc2Cl)[C@@H](O[C@@H]2O[C@H](CO)[C@@H](O)[C@H](O)[C@H]2NC(C)=O)[C@@H]2NC(=O)[C@H](NC(=O)[C@@H]4NC(=O)[C@H]4NC(=O)[C@@H](Cc5ccc(c(Cl)c5)O3)NC(=O)[C@H](N)c3ccc(O)c(c3)Oc3cc(O)cc4c3)c3ccc(O)c(c3)-c3c(O[C@H]4O[C@H](CO)[C@@H](O)[C@H](O)[C@@H]4O)cc(O)cc3[C@@H](C(=O)O)NC2=O)O[C@H](CO)[C@@H](O)[C@@H]1O	20.7% (inactive)
